# Reference: PubChem BioAssay (Tox21)
# Where “and” joins values, the source holds several entries; their conditions need not be identical. Identical values can stand only once. Unmarked numbers belong to inactive results. Records with an inconclusive call do not appear. Entries that show only a call come without a potency. Calls of active or inactive are those of the source. Unless noted, the call rests on the fitted dose curve; in most records, active means well fitted curve in the direction sought with a large enough effect in the repeat runs; inconclusive means weak or mixed curves; inactive means no such curve, though single readings can be large; an effect the other way counts as inactive or inconclusive.
# Key:
# [1] = Human pregnane X receptor (PXR) small molecule agonists, qHTS cell viability counter screen (AID 1346977); further: nearly all actives have a fitted effect of over 50% in size
# Method in brief: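 After a 5hr pre-incubation, PXR-Luc HepG2 cells received compounds plus positive control in DMSO and were kept 24hr at 37C. Cell viability was quantified by fluorescence from CellTiter-Fluor added for the final hour.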
# [2] = Caspase-3/7 induction in HepG2 cells by small molecules, qHTS assay (AID 1346978); further: nearly all actives have a fitted effect of over 15% in size
# Method in brief: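 Wild-type HepG2 cells, 2,000/well, settled 5 hr at 37 C and 5% CO2, then compound-treated for 17 hr; caspase-3/7 activity read by luminescent Caspase-Glo 3/7 after 30 min at room temperature.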
# [3] = Caspase-3/7 induction in CHO-K1 cells by small molecules, qHTS cell viability counter screen (AID 1346979); further: nearly all actives have a fitted effect of over 35% in size
# Method in brief: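 Multiplexed with Caspase-Glo 3/7 in CHO-K1 cells, this counter screen added CellTiter-Fluor after 16hr of compound exposure and recorded fluorescence 1hr later.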
# [4] = Caspase-3/7 induction in CHO-K1 cells by small molecules, qHTS assay (AID 1346980); further: nearly all actives have a fitted effect of over 15% in size
# Method in brief: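 Wild-type CHO-K1 cells exposed to compounds for 17hr at 37 C, 5% CO2. Caspase-3/7 activity then measured by Caspase-Glo 3/7 luminescence after 30min at room temperature.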
# [5] = Caspase-3/7 induction in HepG2 cells by small molecules, qHTS cell viability counter screen (AID 1346981); further: series mostly up to about 92 µM; nearly all actives have a fitted effect of over 30% in size
# Method in brief: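 HepG2, WT, 2,000 cells/well; 5 hr pre-incubation 37 C/5% CO2; compound pin-transferred from DMSO; 16 hr exposure; CellTiter-Fluor, 1 hr; fluorescence read.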
# [6] = target: Nuclear receptor subfamily 1 group I member 2 (Homo sapiens) (UniProt O75469); assay: Human pregnane X receptor (PXR) small molecule agonists, qHTS assay (AID 1346982); further: nearly all actives have a fitted effect of over 35% in size; further: potency means the concentration at half of the fitted maximal effect
# Method in brief: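 Luciferase signal from ONE-Glo (30 min, room temperature) measured activation of hPXR-driven CYP3A4 reporter expression in PXR-Luc HepG2 cells treated with compounds for 24 hr at 37 C.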
# [7] = target: Acetylcholinesterase (Homo sapiens) (UniProt P22303); assay: Acetylcholinesterase (AChE) small molecule antagonists: colormetric cell-based qHTS assay (AID 1347395; calls by dose curve; further: nearly all actives have a fitted effect of over 30% in size)
# Method in brief: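 In this cell-based qHTS, attached SH-SY5Y cells were treated with test chemicals for 30 min, after which acetylthiocholine hydrolysis was followed by DTNB colour development over 90 min at 37 C.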
# [8] = target: Acetylcholinesterase (Homo sapiens) (UniProt P22303); assay: Acetylcholinesterase (AChE) small molecule antagonists: enzyme-based qHTS assay (AID 1347397; calls by dose curve; further: nearly all actives have a fitted effect of over 55% in size); details: Potency: AChE enzyme activity inhibition; outcome: AChE enzyme activity inhibition
# Method in brief: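 Enzyme inhibition was scored from DTNB-detected thiocholine formed by recombinant human AChE acting on acetylthiocholine. The 30 min compound preincubation and 10 min substrate reaction were both run at room temperature, with DMSO as vehicle control.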
# [9] = target: Acetylcholinesterase (Homo sapiens) (UniProt P22303); assay: Acetylcholinesterase (AChE) small molecule antagonists: enzyme-based qHTS assay with human liver microsomes (AID 1347399; calls by dose curve; further: nearly all actives have a fitted effect of over 60% in size); details: Potency: qHTS inhibition; outcome: qHTS inhibition
# Method in brief: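 Recombinant human AChE (50 mU/mL in the enzyme mix) and human liver microsomes (0.25 mg/mL final) were preincubated with compound and NADPH (0.25 mg/mL final) for 30 min at 37 C. Acetylthiocholine/DTNB was then added; thiocholine was read colorimetrically after 10 min at room temperature.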
# [10] = target: Cytochrome P450 2D6 (Homo sapiens) (UniProt P10635); assay: Cytochrome P450 Family 2 Subfamily D Member 6 (CYP2D6) small molecule antagonists: luciferase reporter qHTS assay (AID 1671196); further: series mostly up to about 120 µM; nearly all actives have a fitted effect of over 50% in size
# Method in brief: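 Read-out is luminescence from luciferin formed by CYP2D6 turnover of a proluciferin substrate, recorded as relative luminescence units. Reactions ran 1 h at room temperature after NADPH regeneration solution was added.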
# [11] = target: Cytochrome P450 2C19 (Homo sapiens) (UniProt P33261); assay: Cytochrome P450 Family 2 Subfamily C Member 19 (CYP2C19) small molecule antagonists: luciferase reporter qHTS assay (AID 1671197); further: nearly all actives have a fitted effect of over 65% in size; further: potency means the concentration at half of the fitted maximal effect; on activity change, negative = inhibition: series mostly up to about 120 µM
# Method in brief: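 P450-Glo CYP2C19 screening system; proluciferin substrate; DMSO compound stocks; 10 min RT preincubation; NADPH regeneration, 1 h at 37C; luciferin detection reagent, 20 min RT; luminescence as RLU.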
# [12] = target: Cytochrome P450 1A2 (Homo sapiens) (UniProt P05177); assay: Cytochrome P450 Family 1 Subfamily A Member 2 (CYP1A2) small molecule antagonists: luciferase reporter qHTS assay (AID 1671199); further: nearly all actives have a fitted effect of over 50% in size; further: potency means the concentration at half of the fitted maximal effect; on activity change, negative = inhibition: series mostly up to about 120 µM
# Method in brief: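 P450-Glo CYP1A2, 1536-well qHTS: enzyme/proluciferin substrate + cpd (DMSO), 10 min RT; NADPH regen, 1 h RT; detection reagent, 20 min; luminescence, RLU.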
# [13] = target: Voltage-gated inwardly rectifying potassium channel KCNH2 (Homo sapiens) (UniProt Q12809); assay: Human Ether-a-go-go-Related Gene (hERG) channel small molecule antagonists: fluorescence cell-based qHTS assay (AID 1671200);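 further: hERG-expressing U2OS cells given a thallium stimulus after FluxOR II dye loading; series mostly up to about 77 µM; nearly all actives have a fitted effect of over 50% in size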
# Method in brief: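 Cell line hERG-U2OS; dye FluxOR II, 1 h RT dark; Tl+ stimulus; ex 480/em 540 nm, read each second for 2 min.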
# [14] = target: Cytochrome P450 3A4 (Homo sapiens) (UniProt P08684); assay: Cytochrome P450 Family 3 Subfamily A Member 4 (CYP3A4) small molecule antagonists: luciferase reporter qHTS assay (AID 1671201)
# Method in brief: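 Room-temperature assay throughout: 10 min compound–enzyme/substrate preincubation, 1 h reaction after NADPH regeneration solution, 20 min detection. Luciferin formed from proluciferin substrate is quantified by luminescence.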
# [15] = target: Acetylcholinesterase (Homo sapiens) (UniProt P22303); assay: Acetylcholinesterase (AChE) small molecule antagonists: fluorescence cell-based qHTS assay (AID 1347398; calls by dose curve; further: nearly all actives have a fitted effect of over 50% in size); details: Potency: AChE activity; outcome: AChE activity
# Method in brief: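 Endogenous acetylcholinesterase of SH-SY5Y neuroblastoma cells is measured in situ. After overnight attachment and 30 min compound exposure, cells receive acetylthiocholine and Thiolite Green; fluorescence is read after 40 min at room temperature.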
# [16] = target: Cytochrome P450 2C9 (Homo sapiens) (UniProt P11712); assay: Cytochrome P450 Family 2 Subfamily C Member 9 (CYP2C9) small molecule antagonists: luciferase reporter qHTS assay (AID 1671198)
# Method in brief: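 P450-Glo proluciferin substrate with CYP2C9 enzyme; 10 min RT preincubation, then NADPH regeneration 1 h at 37C; luciferin detection reagent 20 min RT, luminescence in relative luminescence units.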
# Sequence of Cytochrome P450 3A4 (Homo sapiens) (P08684 whole entry, looked up): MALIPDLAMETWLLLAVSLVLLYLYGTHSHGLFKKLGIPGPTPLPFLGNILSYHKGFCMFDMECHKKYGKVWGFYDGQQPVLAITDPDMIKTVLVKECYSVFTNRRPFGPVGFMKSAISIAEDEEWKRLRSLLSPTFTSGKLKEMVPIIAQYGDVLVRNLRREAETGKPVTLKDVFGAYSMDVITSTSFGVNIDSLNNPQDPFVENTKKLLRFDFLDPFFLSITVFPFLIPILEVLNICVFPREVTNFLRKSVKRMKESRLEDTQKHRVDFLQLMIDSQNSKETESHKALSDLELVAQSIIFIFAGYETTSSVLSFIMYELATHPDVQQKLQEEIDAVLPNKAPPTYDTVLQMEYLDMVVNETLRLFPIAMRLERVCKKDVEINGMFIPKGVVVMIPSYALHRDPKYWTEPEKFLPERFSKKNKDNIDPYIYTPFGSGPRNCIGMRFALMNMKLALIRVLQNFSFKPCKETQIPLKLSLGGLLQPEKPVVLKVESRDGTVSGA
# Sequence of Cytochrome P450 2C9 (Homo sapiens) (P11712 whole entry, looked up): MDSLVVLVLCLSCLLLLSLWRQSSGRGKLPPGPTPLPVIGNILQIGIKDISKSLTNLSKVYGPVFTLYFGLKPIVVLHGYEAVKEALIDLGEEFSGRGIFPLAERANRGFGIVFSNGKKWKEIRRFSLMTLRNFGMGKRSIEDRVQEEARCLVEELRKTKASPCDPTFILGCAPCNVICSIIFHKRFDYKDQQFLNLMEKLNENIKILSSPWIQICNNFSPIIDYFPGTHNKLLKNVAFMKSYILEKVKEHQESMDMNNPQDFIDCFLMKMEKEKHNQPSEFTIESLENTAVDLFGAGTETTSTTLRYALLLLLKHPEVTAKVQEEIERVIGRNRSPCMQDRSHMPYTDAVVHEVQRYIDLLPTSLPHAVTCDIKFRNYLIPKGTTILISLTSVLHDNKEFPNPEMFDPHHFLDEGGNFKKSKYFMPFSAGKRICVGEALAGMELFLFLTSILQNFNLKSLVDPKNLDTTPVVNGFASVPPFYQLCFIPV
# Sequence of Nuclear receptor subfamily 1 group I member 2 (Homo sapiens) (O75469 whole entry, looked up): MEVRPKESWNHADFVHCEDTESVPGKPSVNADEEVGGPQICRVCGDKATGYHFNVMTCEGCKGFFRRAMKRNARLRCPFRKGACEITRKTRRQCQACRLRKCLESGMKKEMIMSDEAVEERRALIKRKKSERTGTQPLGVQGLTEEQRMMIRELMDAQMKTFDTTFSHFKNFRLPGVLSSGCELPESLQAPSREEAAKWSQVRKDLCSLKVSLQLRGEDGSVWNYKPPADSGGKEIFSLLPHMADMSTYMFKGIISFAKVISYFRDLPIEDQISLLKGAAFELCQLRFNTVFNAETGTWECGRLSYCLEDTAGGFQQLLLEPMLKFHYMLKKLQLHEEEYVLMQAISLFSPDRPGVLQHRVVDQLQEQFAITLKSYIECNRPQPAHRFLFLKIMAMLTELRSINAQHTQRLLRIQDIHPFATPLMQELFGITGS
# Sequence of Cytochrome P450 1A2 (Homo sapiens) (P05177 whole entry, looked up): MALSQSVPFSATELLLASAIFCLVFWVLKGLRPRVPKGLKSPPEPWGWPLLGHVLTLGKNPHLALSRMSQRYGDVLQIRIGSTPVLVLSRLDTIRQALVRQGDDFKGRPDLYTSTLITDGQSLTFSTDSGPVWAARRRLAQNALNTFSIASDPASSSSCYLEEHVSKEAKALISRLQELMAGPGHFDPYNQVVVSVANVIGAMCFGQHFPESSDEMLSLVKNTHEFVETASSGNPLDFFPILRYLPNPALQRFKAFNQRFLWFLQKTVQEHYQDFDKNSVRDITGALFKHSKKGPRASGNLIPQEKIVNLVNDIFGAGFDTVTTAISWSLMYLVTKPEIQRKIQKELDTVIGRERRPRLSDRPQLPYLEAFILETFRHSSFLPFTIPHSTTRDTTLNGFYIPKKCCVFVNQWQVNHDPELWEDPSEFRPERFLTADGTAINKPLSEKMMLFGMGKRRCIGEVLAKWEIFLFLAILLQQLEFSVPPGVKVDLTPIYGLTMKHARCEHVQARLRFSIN
# Sequence of Voltage-gated inwardly rectifying potassium channel KCNH2 (Homo sapiens) (Q12809 whole entry, looked up): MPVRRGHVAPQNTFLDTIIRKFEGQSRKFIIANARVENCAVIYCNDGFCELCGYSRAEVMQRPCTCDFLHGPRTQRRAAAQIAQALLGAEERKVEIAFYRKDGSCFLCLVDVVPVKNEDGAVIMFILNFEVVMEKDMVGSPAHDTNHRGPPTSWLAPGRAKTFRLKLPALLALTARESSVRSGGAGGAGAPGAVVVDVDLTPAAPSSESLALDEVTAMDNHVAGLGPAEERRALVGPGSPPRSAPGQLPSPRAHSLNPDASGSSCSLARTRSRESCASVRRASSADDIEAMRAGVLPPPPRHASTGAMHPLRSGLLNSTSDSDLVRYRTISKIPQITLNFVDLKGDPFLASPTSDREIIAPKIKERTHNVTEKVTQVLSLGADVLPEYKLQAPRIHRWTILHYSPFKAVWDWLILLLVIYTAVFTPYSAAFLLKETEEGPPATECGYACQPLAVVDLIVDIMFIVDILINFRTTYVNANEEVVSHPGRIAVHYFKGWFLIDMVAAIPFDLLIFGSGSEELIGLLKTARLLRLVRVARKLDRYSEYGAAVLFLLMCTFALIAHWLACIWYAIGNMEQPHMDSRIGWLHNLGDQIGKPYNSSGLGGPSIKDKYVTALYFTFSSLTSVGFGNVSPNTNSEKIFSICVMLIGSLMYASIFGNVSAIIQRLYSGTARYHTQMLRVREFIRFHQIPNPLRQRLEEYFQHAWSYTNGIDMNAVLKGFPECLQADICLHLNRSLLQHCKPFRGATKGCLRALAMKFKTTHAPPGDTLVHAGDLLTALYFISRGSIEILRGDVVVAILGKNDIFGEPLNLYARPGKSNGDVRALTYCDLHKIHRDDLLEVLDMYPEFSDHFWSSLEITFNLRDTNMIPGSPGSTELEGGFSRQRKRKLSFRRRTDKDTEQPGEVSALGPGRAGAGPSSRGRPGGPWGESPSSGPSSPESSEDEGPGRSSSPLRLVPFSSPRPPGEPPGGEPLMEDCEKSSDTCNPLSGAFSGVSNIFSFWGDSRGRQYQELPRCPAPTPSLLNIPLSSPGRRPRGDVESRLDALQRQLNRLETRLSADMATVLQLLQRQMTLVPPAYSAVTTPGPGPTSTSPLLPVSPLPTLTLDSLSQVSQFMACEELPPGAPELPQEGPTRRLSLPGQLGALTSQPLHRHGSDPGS
# Sequence of Cytochrome P450 2C19 (Homo sapiens) (P33261 whole entry, looked up): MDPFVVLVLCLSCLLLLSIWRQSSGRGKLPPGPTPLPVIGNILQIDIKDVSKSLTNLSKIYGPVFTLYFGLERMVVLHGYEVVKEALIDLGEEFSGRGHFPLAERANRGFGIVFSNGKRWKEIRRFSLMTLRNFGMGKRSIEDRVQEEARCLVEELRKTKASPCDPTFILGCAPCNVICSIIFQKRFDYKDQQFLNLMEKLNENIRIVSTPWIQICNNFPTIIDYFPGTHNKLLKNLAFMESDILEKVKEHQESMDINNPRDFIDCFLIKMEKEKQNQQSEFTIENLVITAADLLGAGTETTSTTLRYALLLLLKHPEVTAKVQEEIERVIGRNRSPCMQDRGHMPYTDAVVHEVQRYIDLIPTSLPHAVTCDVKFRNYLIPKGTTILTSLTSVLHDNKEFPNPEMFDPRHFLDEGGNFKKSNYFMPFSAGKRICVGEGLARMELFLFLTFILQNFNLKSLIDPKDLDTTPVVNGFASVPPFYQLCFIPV
# Sequence of Acetylcholinesterase (Homo sapiens) (P22303 whole entry, looked up): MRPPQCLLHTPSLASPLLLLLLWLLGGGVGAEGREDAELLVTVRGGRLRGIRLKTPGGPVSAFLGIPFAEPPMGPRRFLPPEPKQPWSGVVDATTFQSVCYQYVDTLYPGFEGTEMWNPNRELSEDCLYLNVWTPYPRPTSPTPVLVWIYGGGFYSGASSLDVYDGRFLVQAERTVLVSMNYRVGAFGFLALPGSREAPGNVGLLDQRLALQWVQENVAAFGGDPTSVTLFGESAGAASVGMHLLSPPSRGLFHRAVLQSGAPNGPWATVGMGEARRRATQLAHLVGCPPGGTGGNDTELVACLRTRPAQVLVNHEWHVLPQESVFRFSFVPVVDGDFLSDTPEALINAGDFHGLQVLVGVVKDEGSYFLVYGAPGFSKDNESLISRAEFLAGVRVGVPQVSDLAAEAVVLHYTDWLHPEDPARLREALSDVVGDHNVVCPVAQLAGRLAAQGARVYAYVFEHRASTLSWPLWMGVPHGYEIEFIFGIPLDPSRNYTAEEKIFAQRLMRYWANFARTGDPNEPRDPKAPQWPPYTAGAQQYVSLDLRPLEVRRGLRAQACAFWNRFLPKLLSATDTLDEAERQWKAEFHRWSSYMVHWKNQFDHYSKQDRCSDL
# Sequence of Cytochrome P450 2D6 (Homo sapiens) (P10635 whole entry, looked up): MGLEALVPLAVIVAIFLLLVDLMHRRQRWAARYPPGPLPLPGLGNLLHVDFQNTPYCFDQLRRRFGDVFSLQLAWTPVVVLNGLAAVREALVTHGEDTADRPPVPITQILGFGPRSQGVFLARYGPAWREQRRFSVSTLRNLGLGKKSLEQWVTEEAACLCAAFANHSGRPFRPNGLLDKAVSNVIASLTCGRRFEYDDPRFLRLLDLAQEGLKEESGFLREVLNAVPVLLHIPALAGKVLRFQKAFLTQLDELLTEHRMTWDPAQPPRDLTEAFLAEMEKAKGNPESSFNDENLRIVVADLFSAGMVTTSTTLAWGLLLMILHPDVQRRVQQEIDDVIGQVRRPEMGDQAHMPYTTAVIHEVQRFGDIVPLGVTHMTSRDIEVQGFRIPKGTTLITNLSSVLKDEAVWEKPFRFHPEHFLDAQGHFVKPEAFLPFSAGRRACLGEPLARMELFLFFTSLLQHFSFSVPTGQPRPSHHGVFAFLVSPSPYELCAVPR
smiles,measurement,setting,value
CN=CNc1ccc(C)cc1C,Potency,[1],inactive
same,outcome,[2],inactive
same,Potency,[3],inactive
same,outcome,[4],inactive
same,Potency,[5],inactive
same,Potency,[6],inactive
same,Potency,[7],inactive
same,Potency,[8],inactive
same,Potency,[9],inactive
same,Potency,[10],inactive
same,Potency,[11],inactive
same,Potency,[12],inactive
same,Potency,[13],inactive
same,Potency,[14],inactive
Oc1ccc(Cc2ccc(O)cc2)cc1,Potency,[1],inactive
same,outcome,[2],inactive
same,Potency,[3],inactive
same,outcome,[4],inactive
same,Potency,[5],inactive
same,Potency,[6],54.9 µM (active)
same,Potency,[7],inactive
same,Potency,[15],inactive
same,Potency,[9],inactive
same,Potency,[11],inactive
same,Potency,[16],inactive
same,Potency,[13],inactive
same,Potency,[14],inactive
Brc1c(Br)c(Br)c(Br)c(Br)c1Br,"activity change, negative = cytotoxicity",[1],1.06% [at 8.39 µM]
same,caspase activation,[2],0.467% [at 8.39 µM]
same,"activity change, negative = cytotoxicity",[3],1.28% [at 8.39 µM]
same,caspase-3/7 activation,[4],-0.0086% [at 8.39 µM]
same,"activity change, negative = cytotoxicity",[5],7.69% [at 8.39 µM]
same,activation,[6],1.3% [at 8.39 µM]
same,"activity, negative = inhibition",[7],-5.69% [at 10.5 µM]
same,"activity change, negative = inhibition",[15],-32.6% [at 10.5 µM]
same,"activity change, negative = inhibition",[9],-0.832% [at 10.5 µM]
same,"activity change, negative = inhibition",[10],-1.47% [at 10.5 µM]
same,"activity change, negative = inhibition",[11],-0.615% [at 10.5 µM]
same,"activity change, negative = inhibition",[16],0.0091% [at 10.5 µM]
same,"activity change, negative = inhibition",[13],19.9% [at 6.97 µM]
COP(=O)(O)OC,Potency,[1],inactive
same,outcome,[2],inactive
same,Potency,[3],inactive
same,outcome,[4],inactive
same,Potency,[5],inactive
same,Potency,[6],inactive
same,Potency,[7],inactive
same,Potency,[8],inactive
same,Potency,[9],inactive
same,Potency,[11],18.5 µM (active)
same,Potency,[16],inactive
same,Potency,[12],32.8 µM (active)
same,Potency,[13],inactive
C=CC1(C)OC(=O)N(c2cc(Cl)cc(Cl)c2)C1=O (stereo unspecified),Potency,[1],inactive
same,outcome,[2],inactive
same,Potency,[3],inactive
same,outcome,[4],inactive
same,Potency,[5],inactive
same,Potency,[6],60.8 µM (active) and 54.5 µM (active)
same,Potency,[7],inactive
same,Potency,[8],inactive
same,Potency,[9],inactive
same,Potency,[11],7.92 µM (active) and 12.6 µM (active)
same,Potency,[16],inactive
same,Potency,[12],5.61 µM (active) and 6.33 µM (active)
CCCCS(=O)(=O)Cl,Potency,[1],inactive
same,outcome,[2],inactive
same,Potency,[3],inactive
same,outcome,[4],inactive
same,Potency,[5],inactive
same,Potency,[6],inactive
same,Potency,[7],inactive
same,Potency,[15],inactive
same,Potency,[9],inactive
same,Potency,[16],inactive
same,Potency,[12],inactive
same,Potency,[13],inactive
same,Potency,[14],inactive
BrCCc1ccccc1,Potency,[1],inactive
same,outcome,[2],inactive
same,Potency,[3],inactive
same,outcome,[4],inactive
same,Potency,[5],inactive
same,Potency,[6],inactive
same,Potency,[7],inactive
same,Potency,[9],inactive
same,Potency,[11],inactive
same,Potency,[16],inactive
same,Potency,[12],inactive
same,Potency,[13],inactive
same,Potency,[14],inactive
